Inconclusive results are not listed. Active and inactive are the calls of the source. Rule for the calls: active = hit-call score of the fitted dose curve at least 0.9, where 1 is the maximum; inconclusive = response in the unintended direction; inactive = score below 0.9.
What follows are molecules tested against Nuclear receptor subfamily 1 group I member 2 (Homo sapiens) (UniProt O75469) (assay: ATG_PXR_TRANS: Attagene TRANS-FACTORIAL HepG2 Assay for human Pregnane X Receptor (PXR) (AID 2283008)).
Chain of Nuclear receptor subfamily 1 group I member 2 (Homo sapiens) (O75469 whole entry, looked up, the tested form may be a part): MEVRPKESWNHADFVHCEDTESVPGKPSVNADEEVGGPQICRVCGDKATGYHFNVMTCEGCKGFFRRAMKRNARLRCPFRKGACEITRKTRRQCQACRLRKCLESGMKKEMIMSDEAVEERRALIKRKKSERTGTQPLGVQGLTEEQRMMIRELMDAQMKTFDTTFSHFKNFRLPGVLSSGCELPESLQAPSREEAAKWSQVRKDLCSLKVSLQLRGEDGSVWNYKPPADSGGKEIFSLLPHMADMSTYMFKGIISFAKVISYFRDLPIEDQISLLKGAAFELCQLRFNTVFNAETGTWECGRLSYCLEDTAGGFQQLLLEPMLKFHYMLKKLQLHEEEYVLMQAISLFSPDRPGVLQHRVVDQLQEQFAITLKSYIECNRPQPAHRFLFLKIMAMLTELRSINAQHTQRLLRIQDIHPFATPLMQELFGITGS
Procedure, shortened: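 HepG2 transfected (FuGene 6) with GAL4-UAS reporter units + PXR-Gal4 chimera; dosed 24 h. Total RNA → oligo(dT) RT → PCR → 6-FAM primer extension → HpaI cut → CE. Gain-of-signal vs DMSO.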
In the case of `Cc1cc(C)c(S(=O)(=O)O)cc1N=Nc1cc(S(=O)(=O)O)c2ccccc2c1O`, the outcome is reported as “inactive”. `CCCc1c(OCCCCc2nn[nH]n2)ccc(C(C)=O)c1O` was tested, and the outcome was “inactive”. With `CCCCCCOC(=O)CCCCCCCC(=O)OCCCCCC` the outcome was “inactive”. For `CC1=NN(c2cc(Cl)c(S(=O)(=O)O)cc2Cl)C(=O)C1N=Nc1ccc(S(=O)(=O)O)cc1` (configuration not stated), the outcome was “inactive”. For `O=C(O)Cc1c[nH]c2ccccc12`, the outcome was “inactive”. For `CCCCCCCCCCC1CO1` (configuration not stated), the outcome was “inactive”. With `CC(C)n1c(/C=C/[C@@H](O)C[C@@H](O)CC(=O)O)c(-c2ccc(F)cc2)c2ccccc21` the outcome was “inactive”. In the case of `CC1=C(CC=O)C(C)(C)CCC1`, the AC50 is reported as 1.38 µM (active). With `Cc1cccnc1` the outcome was “inactive”. With `Cc1ccccc1S(N)(=O)=O` the outcome was “inactive”. With `CC(C)CC(=O)CC(C)CC(C)C` (configuration not stated) the outcome was “inactive”. In the case of `CN(C)CCCN1c2ccccc2CCc2ccc(Cl)cc21`, the outcome is reported as “inactive”. For `CC/C=C\CC1=C(C)CCC1=O`, the outcome was “inactive”. With `COC(OC)C(C)c1ccccc1` (configuration not stated) the outcome was “inactive”. For `COc1ccccc1OCC(O)CO` (configuration not stated), the outcome was “inactive”. For `OCCN(CCO)c1cccc(Cl)c1`, the outcome was “inactive”. With `CC=CC(=O)O` the outcome was “inactive”.

What follows are molecules tested against human Retinoic Acid Receptor gamma (RARg), RARG (gene 5916) (UniProt P13631) (assay: ATG_RARg_TRANS: Attagene TRANS-FACTORIAL HepG2 Assay for human Retinoic Acid Receptor gamma (RARg) (AID 2283009)).
Chain of human Retinoic Acid Receptor gamma (RARg), RARG (gene 5916) (P13631 whole entry, looked up, the tested form may be a part): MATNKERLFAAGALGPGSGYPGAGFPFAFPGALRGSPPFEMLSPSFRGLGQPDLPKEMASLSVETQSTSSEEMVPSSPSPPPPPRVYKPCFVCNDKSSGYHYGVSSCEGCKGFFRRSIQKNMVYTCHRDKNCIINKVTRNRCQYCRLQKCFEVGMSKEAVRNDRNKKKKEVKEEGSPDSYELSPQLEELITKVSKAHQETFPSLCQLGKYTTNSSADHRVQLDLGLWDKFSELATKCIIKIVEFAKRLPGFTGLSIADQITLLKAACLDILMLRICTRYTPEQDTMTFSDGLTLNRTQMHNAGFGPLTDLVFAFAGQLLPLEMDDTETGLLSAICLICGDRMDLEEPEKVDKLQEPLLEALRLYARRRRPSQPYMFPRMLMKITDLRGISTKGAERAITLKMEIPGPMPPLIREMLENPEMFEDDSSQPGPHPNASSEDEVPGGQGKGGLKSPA
Procedure, shortened: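 Transactivation of exogenous RARg-Gal4 fusion measured as reporter transcript induction after 24 h in transfected HepG2 cells. RNA reverse-transcribed, amplified, fluorescently labeled and resolved by capillary electrophoresis; increase relative to DMSO.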
In the case of `Clc1ccccn1`, the outcome is reported as “inactive”. In the case of `CC(C)CC(=O)O`, the outcome is reported as “inactive”. For `Cc1cc(O)cc(C)c1Cl`, the outcome was “inactive”. With `CCCOCCC` the outcome was “inactive”. In the case of `CC=CC(=O)O`, the outcome is reported as “inactive”.

These molecules were tested against human RAR-related Orphan Receptor beta (RORb), RORB (gene 6096) (UniProt Q92753) (assay: ATG_RORb_TRANS: Attagene TRANS-FACTORIAL HepG2 Assay for human RAR-related Orphan Receptor beta (RORb) (AID 2283010)).
Chain of human RAR-related Orphan Receptor beta (RORb), RORB (gene 6096) (Q92753 whole entry, looked up, the tested form may be a part): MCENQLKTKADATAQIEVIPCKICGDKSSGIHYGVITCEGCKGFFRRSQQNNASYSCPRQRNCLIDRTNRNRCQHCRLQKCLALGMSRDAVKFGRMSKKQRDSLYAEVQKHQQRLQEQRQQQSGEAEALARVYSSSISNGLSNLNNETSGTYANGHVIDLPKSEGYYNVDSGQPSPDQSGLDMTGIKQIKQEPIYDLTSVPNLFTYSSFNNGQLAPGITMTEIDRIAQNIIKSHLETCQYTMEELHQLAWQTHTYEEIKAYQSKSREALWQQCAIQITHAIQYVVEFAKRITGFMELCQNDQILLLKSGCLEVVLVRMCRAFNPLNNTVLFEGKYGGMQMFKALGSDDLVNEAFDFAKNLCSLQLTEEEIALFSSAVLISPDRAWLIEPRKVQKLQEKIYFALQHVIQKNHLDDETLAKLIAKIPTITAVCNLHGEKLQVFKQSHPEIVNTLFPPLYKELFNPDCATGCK
Procedure, shortened: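 Read-out is reporter mRNA induction, quantified by RT-PCR with fluorescent capillary electrophoresis, 24 h post-dose in transiently transfected HepG2 expressing exogenous NR-Gal4 chimera. Activity fitted upward versus DMSO.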
For `CC1(C)S[C@@H]2[C@H](NC(=O)[C@H](N)c3ccccc3)C(=O)N2[C@H]1C(=O)O`, the outcome was “inactive”. `CCC(C)(CCC(C)C)C(=O)O` (configuration not stated) was tested, and the outcome was “inactive”. With `CC1=NN(c2cc(Cl)c(S(=O)(=O)O)cc2Cl)C(=O)C1N=Nc1ccc(S(=O)(=O)O)cc1` (configuration not stated) the outcome was “inactive”. In the case of `O=[N+]([O-])c1ccc2nc[nH]c2c1`, the outcome is reported as “inactive”. With `CC(C)CC(=O)O` the outcome was “inactive”. For `CC1=C(CC=O)C(C)(C)CCC1`, the outcome was “inactive”. `Cc1cccnc1` was tested, and the outcome was “inactive”. In the case of `OCCOCCOCCOCCOCCO`, the outcome is reported as “inactive”. With `CC(C)CC(=O)CC(C)CC(C)C` (configuration not stated) the outcome was “inactive”. In the case of `F[B-](F)(F)F`, the outcome is reported as “inactive”. `CC1=CCCC(C)(C)C12CCC(C)O2` (configuration not stated) was tested, and the outcome was “inactive”.

Each molecule was assayed against human RAR-related Orphan Receptor gamma (RORg), RORC (gene 6097) (UniProt P51449) (assay: ATG_RORg_TRANS: Attagene TRANS-FACTORIAL HepG2 Assay for human RAR-related Orphan Receptor gamma (RORg) (AID 2283011)).
Chain of human RAR-related Orphan Receptor gamma (RORg), RORC (gene 6097) (P51449 whole entry, looked up, the tested form may be a part): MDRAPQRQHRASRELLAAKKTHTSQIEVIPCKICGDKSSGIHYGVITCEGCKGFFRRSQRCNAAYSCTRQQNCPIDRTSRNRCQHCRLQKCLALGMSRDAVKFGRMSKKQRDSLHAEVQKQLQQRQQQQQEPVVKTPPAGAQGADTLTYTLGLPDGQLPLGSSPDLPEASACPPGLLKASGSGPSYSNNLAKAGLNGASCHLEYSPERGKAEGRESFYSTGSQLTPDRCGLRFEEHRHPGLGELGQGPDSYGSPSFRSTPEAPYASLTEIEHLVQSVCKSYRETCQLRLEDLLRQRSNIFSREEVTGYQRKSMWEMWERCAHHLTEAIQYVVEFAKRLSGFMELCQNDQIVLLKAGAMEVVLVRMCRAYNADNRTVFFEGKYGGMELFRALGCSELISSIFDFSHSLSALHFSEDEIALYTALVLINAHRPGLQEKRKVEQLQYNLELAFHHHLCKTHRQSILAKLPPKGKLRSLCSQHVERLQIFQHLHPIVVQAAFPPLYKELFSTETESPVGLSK
Procedure, shortened: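 Transient MRTU transfection of HepG2 (TRANS format, exogenous NR-Gal4 chimera). 24 h dosing. Total RNA → oligo(dT) RT → PCR → 6-FAM labelling → HpaI cut → CE. Gain vs DMSO.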
`CC1(C)S[C@@H]2[C@H](NC(=O)[C@H](N)c3ccccc3)C(=O)N2[C@H]1C(=O)O` was tested, and the outcome was “inactive”. `CCC(C)(CCC(C)C)C(=O)O` (configuration not stated) was tested, and the outcome was “inactive”. `Cc1cc(C)c(S(=O)(=O)O)cc1N=Nc1cc(S(=O)(=O)O)c2ccccc2c1O` was tested, and the outcome was “inactive”. `Clc1ccccn1` was tested, and the outcome was “inactive”. In the case of `NCc1ccccc1`, the outcome is reported as “inactive”. With `O=[N+]([O-])c1ccc2nc[nH]c2c1` the outcome was “inactive”. With `OCCOCCOCCOCCOCCO` the outcome was “inactive”. In the case of `CC(C)CC(=O)CC(C)CC(C)C` (configuration not stated), the outcome is reported as “inactive”. For `COC(OC)C(C)c1ccccc1` (configuration not stated), the outcome was “inactive”. With `COCCCN` the outcome was “inactive”. With `COc1ccccc1OCC(O)CO` (configuration not stated) the outcome was “inactive”. With `CC=CC(=O)O` the outcome was “inactive”.

What follows are molecules tested against Retinoic acid receptor RXR-alpha (Homo sapiens) (UniProt P19793) (assay: ATG_RXRa_TRANS: Attagene TRANS-FACTORIAL HepG2 Assay for human Retinoid X Receptor alpha (RXRa) (AID 2283012)).
Chain of Retinoic acid receptor RXR-alpha (Homo sapiens) (P19793 whole entry, looked up, the tested form may be a part): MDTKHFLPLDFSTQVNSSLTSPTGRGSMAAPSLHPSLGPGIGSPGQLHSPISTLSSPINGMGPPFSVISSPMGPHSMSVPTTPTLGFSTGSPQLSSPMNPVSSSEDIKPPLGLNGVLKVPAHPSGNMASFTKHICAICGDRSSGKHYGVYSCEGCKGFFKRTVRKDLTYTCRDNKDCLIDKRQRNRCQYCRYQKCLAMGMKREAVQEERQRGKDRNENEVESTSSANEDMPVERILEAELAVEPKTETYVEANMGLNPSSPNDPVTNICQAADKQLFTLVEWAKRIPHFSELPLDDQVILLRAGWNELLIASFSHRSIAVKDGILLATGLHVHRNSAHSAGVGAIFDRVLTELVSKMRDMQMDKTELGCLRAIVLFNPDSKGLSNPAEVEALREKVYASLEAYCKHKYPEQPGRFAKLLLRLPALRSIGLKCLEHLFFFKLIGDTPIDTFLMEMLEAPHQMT
Procedure, shortened: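 TRANS format reporting activity of exogenous RXRa-Gal4 chimera in transiently transfected HepG2, 24 h exposure. Reporter transcripts quantified by RT-PCR with capillary electrophoresis, with gain of signal scored relative to DMSO.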
With `CCCCCCCCCCC1CO1` (configuration not stated) the outcome was “inactive”. For `Cc1cc(O)cc(C)c1Cl`, the outcome was “inactive”. With `CC(O)(P(=O)(O)O)P(=O)(O)O` the outcome was “inactive”. `Cc1cccnc1` was tested, and the outcome was “inactive”. With `Cc1ccccc1S(N)(=O)=O` the outcome was “inactive”. For `CC(C)CC(=O)CC(C)CC(C)C` (configuration not stated), the outcome was “inactive”. In the case of `CC/C=C\CC1=C(C)CCC1=O`, the outcome is reported as “inactive”. In the case of `C[C@H]1C[C@H]2[C@@H]3CCC4=CC(=O)C=C[C@]4(C)[C@@]3(F)[C@@H](O)C[C@]2(C)[C@@]1(O)C(=O)CO`, the outcome is reported as “inactive”. In the case of `COC(OC)C(C)c1ccccc1` (configuration not stated), the outcome is reported as “inactive”. With `COCCCN` the outcome was “inactive”. For `OCCN(CCO)c1cccc(Cl)c1`, the outcome was “inactive”.

The molecules below were run against human Retinoid X Receptor beta (RXRb), RXRB (gene 6257) (UniProt P28702) (assay: ATG_RXRb_TRANS: Attagene TRANS-FACTORIAL HepG2 Assay for human Retinoid X Receptor beta (RXRb) (AID 2283013)).
Chain of human Retinoid X Receptor beta (RXRb), RXRB (gene 6257) (P28702 whole entry, looked up, the tested form may be a part): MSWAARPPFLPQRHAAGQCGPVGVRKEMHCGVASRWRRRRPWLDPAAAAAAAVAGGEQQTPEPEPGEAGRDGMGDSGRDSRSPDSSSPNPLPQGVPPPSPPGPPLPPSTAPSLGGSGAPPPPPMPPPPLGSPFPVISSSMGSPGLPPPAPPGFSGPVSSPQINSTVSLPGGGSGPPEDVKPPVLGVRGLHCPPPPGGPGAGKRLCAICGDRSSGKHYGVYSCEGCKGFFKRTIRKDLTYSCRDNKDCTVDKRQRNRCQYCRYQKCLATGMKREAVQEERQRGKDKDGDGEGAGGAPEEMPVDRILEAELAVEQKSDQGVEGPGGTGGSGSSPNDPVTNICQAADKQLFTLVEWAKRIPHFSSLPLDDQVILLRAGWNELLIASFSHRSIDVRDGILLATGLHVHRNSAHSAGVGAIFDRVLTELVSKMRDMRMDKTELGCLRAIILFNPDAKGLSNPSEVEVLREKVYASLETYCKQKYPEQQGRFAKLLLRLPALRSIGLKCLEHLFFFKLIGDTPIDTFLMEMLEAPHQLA
Procedure, shortened: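 Readout is reporter transcript induction after 24 h dosing. It is measured by RT-PCR of total RNA followed by fluorescent capillary electrophoresis. HepG2 liver cells carry transfected multiple reporter units driven by an exogenous RXRb-Gal4 fusion; activity is relative to DMSO.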
With `Cc1cc(C)c(S(=O)(=O)O)cc1N=Nc1cc(S(=O)(=O)O)c2ccccc2c1O` the outcome was “inactive”. `CCCc1c(OCCCCc2nn[nH]n2)ccc(C(C)=O)c1O` was tested, and the AC50 was 20.4 µM (active). For `c1cc(N(CC2CO2)CC2CO2)ccc1Cc1ccc(N(CC2CO2)CC2CO2)cc1` (configuration not stated), the outcome was “inactive”. For `CCCCCCOC(=O)CCCCCCCC(=O)OCCCCCC`, the outcome was “inactive”. In the case of `CC1=NN(c2cc(Cl)c(S(=O)(=O)O)cc2Cl)C(=O)C1N=Nc1ccc(S(=O)(=O)O)cc1` (configuration not stated), the outcome is reported as “inactive”. `O=C(O)Cc1c[nH]c2ccccc12` was tested, and the AC50 was 73.7 µM (active). For `CCCCCCCCCCC1CO1` (configuration not stated), the outcome was “inactive”. `NCc1ccccc1` was tested, and the outcome was “inactive”. In the case of `CCCCn1cc[n+](C)c1`, the outcome is reported as “inactive”. For `Cc1cc(O)cc(C)c1Cl`, the AC50 was 48.8 µM (active). For `CC(C)n1c(/C=C/[C@@H](O)C[C@@H](O)CC(=O)O)c(-c2ccc(F)cc2)c2ccccc21`, the outcome was “inactive”. For `CC(O)(P(=O)(O)O)P(=O)(O)O`, the outcome was “inactive”. `Cc1ccccc1S(N)(=O)=O` was tested, and the outcome was “inactive”. `C=C(C)C(=O)OCC1CCCO1` (configuration not stated) was tested, and the outcome was “inactive”. `C1=CCC=C1` was tested, and the outcome was “inactive”. With `CC(C)CC(=O)CC(C)CC(C)C` (configuration not stated) the outcome was “inactive”. With `CCCOCCC` the outcome was “inactive”. For `CN(C)CCCN1c2ccccc2CCc2ccc(Cl)cc21`, the AC50 was 5.79 µM (active). `CC/C=C\CC1=C(C)CCC1=O` was tested, and the outcome was “inactive”. With `C[C@H]1C[C@H]2[C@@H]3CCC4=CC(=O)C=C[C@]4(C)[C@@]3(F)[C@@H](O)C[C@]2(C)[C@@]1(O)C(=O)CO` the outcome was “inactive”. For `COC(OC)C(C)c1ccccc1` (configuration not stated), the outcome was “inactive”. In the case of `COCCCN`, the outcome is reported as “inactive”. `CC1=CCCC(C)(C)C12CCC(C)O2` (configuration not stated) was tested, and the outcome was “inactive”. With `CC(=O)c1nccs1` the outcome was “inactive”. For `COc1ccccc1OCC(O)CO` (configuration not stated), the outcome was “inactive”. For `OCCN(CCO)c1cccc(Cl)c1`, the outcome was “inactive”.
